{
  "source": "paper PMC5540273",
  "about": "(PLoS ONE, 2017);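 note: KINOMEscan kinase panel screen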",
  "data": [
    {"system": "T1, PRKR", "T1 construct": "gene EIF2AK2", "conditions": "concentration: 1 μM, replicates: in singlicate; n = 1", "units": {"%Inh": "%"}, "values": [
      {"smiles": "COC(=O)Nc1nc2cc(Oc3ccc(NC(=O)Nc4cc(C(F)(F)F)ccc4F)cn3)ccc2[nH]1.Cl.Cl", "note": "[GW681170]", "%Inh": 0},
      {"smiles": "Fc1ccc(-c2ncn(C3CCNCC3)c2-c2ccnc(Oc3ccc(-c4ccccc4)cc3)n2)cc1", "note": "[SB-245391]", "%Inh": 25},
      {"smiles": "Cc1ccc(C)c(NC(=O)NC2CCN(c3ccnc(Nc4ccc(F)cc4)n3)C2)c1", "note": "(stereo not shown) [GSK1379720]", "%Inh": 0},
      {"smiles": "CSc1cccc2c(-c3ccncn3)c(-c3ccc(F)cc3)nn12", "note": "[GW514786]", "%Inh": 0},
      {"smiles": "Oc1cc(Nc2ccnc3cc(I)ccc23)ccc1F", "note": "[GW552771]", "%Inh": 0},
      {"smiles": "Cc1ccc(S(=O)(=O)Nc2ccc(Nc3nccc(Nc4cccc5[nH]ncc45)n3)cc2)cc1", "note": "[GSK581271]", "%Inh": 0},
      {"smiles": "COc1cccc(-c2ccc3c(NC(=O)C4CC4)n[nH]c3n2)c1", "note": "[SB-710903]", "%Inh": 0},
      {"smiles": "O=C(Nc1cccc(-c2nn3ccccc3c2-c2ccnc(Nc3cccc(C(F)(F)F)c3)n2)c1)c1c(F)cccc1F", "note": "[GSK292658]", "%Inh": 0},
      {"smiles": "Cl.Cl.NCC(NCc1ccc(-c2ccnc3[nH]ccc23)s1)c1ccccc1", "note": "(stereo not shown) [GSK1321565]", "%Inh": 0},
      {"smiles": "CCn1c(-c2nonc2N)nc2c(C#CC(C)(C)O)nc(OC[C@H](N)c3ccccc3)cc21", "note": "[GSK943949]", "%Inh": 0},
      {"smiles": "COCCOCCOc1cc2ncc3c4ccc(C#N)cc4[nH]c3c2cc1OC", "%Inh": 41},
      {"smiles": "Clc1ccc(-c2nn3ncccc3c2-c2ccnc(Nc3ccc4c(c3)OCCO4)n2)cc1", "note": "[GW829116]", "%Inh": 0},
      {"smiles": "COc1cccc(NC(=O)NC2CCN(c3ccnc(Nc4cc(OC)c(OC)c(OC)c4)n3)C2)c1", "note": "(stereo not shown) [GSK1379763]", "%Inh": 6},
      {"smiles": "COc1cccc(C(=O)Nc2cccc(Oc3ccc4nc(NC(=O)C5CC5)cn4n3)c2)c1", "%Inh": 0},
      {"smiles": "CN(C)Cc1ccc(-c2ccc3c(Nc4ccc(Oc5ccccn5)cc4)ccnc3c2)o1", "note": "[GW567148]", "%Inh": 0},
      {"smiles": "Nc1ncc(-c2cccnc2)c2scc(-c3ccc4c(c3)CCN4C(=O)Cc3ccccc3)c12", "note": "[GSK683281]", "%Inh": 5},
      {"smiles": "COc1ccc(Nc2nccc(NCCNC(=O)c3cc4ccccc4s3)n2)cc1", "note": "[GSK1379896]", "%Inh": 0},
      {"smiles": "O=C(Nc1n[nH]c2nc(-c3ccc(O)cc3)ccc12)C1CC1", "note": "[SB-710363]", "%Inh": 0},
      {"smiles": "O=C(Nc1cccc(-c2nn3ccccc3c2-c2ccnc(Nc3cccc(F)c3)n2)c1)c1c(F)ccc(F)c1Cl", "note": "[GSK357952]", "%Inh": 0},
      {"smiles": "CN1CCN(Cc2cccc(-c3ccc4c(Nc5ccc(Oc6ccccc6)cc5)ccnc4c3)c2)CC1", "note": "[GW578342]", "%Inh": 0},
      {"smiles": "COc1cc(Nc2nccc(N3CCC(NC(=O)Nc4cccc(C(C)=O)c4)C3)n2)cc(OC)c1OC", "note": "(stereo not shown) [GSK1379753]", "%Inh": 0},
      {"smiles": "c1ccc(Oc2ccc(Nc3ccnc4cc(-c5ccc(CNCCN6CCOCC6)o5)ccc34)cc2)nc1", "note": "[GW567145]", "%Inh": 0},
      {"smiles": "CC(C)c1nc(-c2cccc(NS(=O)(=O)c3c(F)cccc3F)c2F)c(-c2ccnc(Nc3ccc(N4CCOCC4)nc3)n2)s1", "note": "[GSK2008607]", "%Inh": 29},
      {"smiles": "C[C@@H](Oc1cc(-n2cnc3cc(-c4ccnc(NCCS(C)(=O)=O)c4)ccc32)sc1C(N)=O)c1ccccc1Cl", "note": "[GSK907232]", "%Inh": 0},
      {"smiles": "Cn1cc(-c2[nH]c3cc(NC(=O)[C@H](N)C4CCCCC4)cc4c3c2C=NNC4=O)cn1", "%Inh": 67},
      {"smiles": "CCS(=O)(=O)c1ccc(OC)c(Nc2nccc(-c3c(-c4cccc(NC(=O)c5c(F)cccc5F)c4)nn4ncccc34)n2)c1", "note": "[GSK326180]", "%Inh": 0},
      {"smiles": "Cl.NC(=O)c1cccc(Nc2nccc(Nc3ccc(Oc4c(Cl)cccc4Cl)c(Cl)c3)n2)c1", "note": "[GW659009]", "%Inh": 0},
      {"smiles": "Nc1ncc(-c2ccc3nccc(-c4ccncc4)c3c2)cc1S(=O)(=O)N1CCOCC1", "note": "[GSK1627798]", "%Inh": 14},
      {"smiles": "Cn1cc(-c2ccc3c(c2)CCN3C(=O)Cc2cccc(Cl)c2)c2c(N)ncnc21", "note": "[GSK2606590]", "%Inh": 14},
      {"smiles": "CC(C)(C)c1ccc2nccc(Nc3cccc(O)c3)c2c1", "note": "[GW856795]", "%Inh": 0},
      {"smiles": "CC(=O)Nc1nc2cnc(Nc3cc(NC(=O)c4cccc(C5(C#N)CC5)c4Cl)ccc3C)nc2s1", "%Inh": 0},
      {"smiles": "COc1cc(Nc2nccc(N3CCC(NC(=O)c4cc5ccccc5s4)C3)n2)cc(OC)c1OC", "note": "(stereo not shown) [GSK1379760]", "%Inh": 8},
      {"smiles": "Cc1occc1-c1ncc(OC[C@@H](N)Cc2c[nH]c3ccccc23)cc1-c1ccc2[nH]nc(C)c2c1.O=C(O)C(F)(F)F", "note": "[GSK682037]", "%Inh": 0},
      {"smiles": "C[C@@H]1CC[C@@H](C(=O)Nc2ccccc2)CN1c1cc(-c2ccc3c(N)n[nH]c3c2)nc(N)n1", "note": "[GSK2286062]", "%Inh": 2},
      {"smiles": "CCn1c(-c2nonc2N)nc2c(C#CC(C)(C)O)ncc(OCCCCN)c21.O=C(O)C(F)(F)F.O=C(O)C(F)(F)F", "note": "[GSK507274]", "%Inh": 0},
      {"smiles": "O=c1[nH]cc(-c2ccc(N3CCOCC3)cc2)c2sc(-c3cn[nH]c3)cc12", "note": "[GSK2276055]", "%Inh": 34},
      {"smiles": "COc1cccc(C2=C(Nc3ccc(Cl)c(C(=O)O)c3)C(=O)NC2=O)c1", "note": "[SB-390769]", "%Inh": 9}
    ]}
  ]
}
